# Among all 220,000 compounds or so, about 2,400 (1.1%) were called active.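 Rule for the calls: active = inhibition above a per-campaign cutoff, the mean inhibition of all tested compounds plus 3 SD (cut at about 27% in these data); inactive = the rest.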 The entries come from a sample that favours actives as a whole.
# Test: parental Ba/F3 cell viability inhibition, counter-screen for JAK2V617F inhibitor project, murine pro-B, CellTiter-Glo luminescence (AID 1486);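 note: 0% = DMSO wells and 100% = JAK Inhibitor I control wells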
# Conditions: CellTiter-Glo ATP luminescence, at 5.6 µM, stronger effect = higher value
row,Structure (SMILES),inhibition
1,O=S(=O)(c1ccc(Br)cc1)n1ccc2ccccc21,36.7% (active)
2,COc1ccccc1Nc1nc(N)nc(CN(C)C2CCCCC2)n1,0.48% (inactive)
3,CSC1=NCCN1C(=O)Cc1cccc2ccccc12,2.66% (inactive)
4,COc1ccc(CC(NC(C)=O)C(=O)NC2CCN(C(=O)C3CC3)CC2)cc1OC (stereo not given),-2.26% (inactive)
5,CC1CCCN(S(=O)(=O)c2ccc(C(=O)Nc3nnc(-c4ccncc4)o3)cc2)C1 (stereo not given),6.63% (inactive)
6,CN1CCN(C(=O)CCc2nc(-c3ccc(Cl)cc3)no2)CC1,5.12% (inactive)
7,COc1ccc(C(=O)Nc2ccc(F)cc2F)cc1,-0.96% (inactive)
8,C=CCOCCN(C)C1=NS(=O)(=O)c2ccccc21,3.69% (inactive)
9,Cc1c(NC(=O)CSc2nnnn2-c2ccc(C(=O)O)cc2)c(=O)n(-c2ccccc2)n1C,9.83% (inactive)
10,N#Cc1ccccc1NC(=O)c1cccc(COc2ccc(Cl)cc2Cl)c1,1.93% (inactive)
11,CCOC(=O)c1ccccc1NS(=O)(=O)c1ccc(OC)cc1,5.36% (inactive)
12,O=c1c2ccccc2nc2n1C(CSc1ccc(F)cc1)CN2 (stereo not given),3.79% (inactive)
13,COc1ccc(Cn2c(-c3ccc(Cl)cc3)c[n+]3ccccc23)cc1,76.4% (active)
14,O=C(O)CC1=C(Nc2ccccc2)C(=O)N(c2ccccc2)C1c1ccc(Cl)cc1 (stereo not given),1.11% (inactive)
15,CCNc1nc(-c2cc3ccccc3o2)cs1,3.67% (inactive)
16,CC(=O)c1ccc2c(c1)OCCOCCOc1ccc(C(C)=O)cc1OCCOCCO2,6.46% (inactive)
17,COC(=O)CNC(=O)c1ccccc1F,3.61% (inactive)
18,N=C1/C(=C/c2cccn2-c2cccc([N+](=O)[O-])c2)C(=O)N=C2SC=CN12,3.29% (inactive)
19,CCCCNC(=O)OCCSCCS(=O)(=O)c1ccc(Cl)cc1,-2.09% (inactive)
20,O=C(Nc1ccc(CSc2ccccc2)cc1)c1ccc(CN2CCOCC2)cc1,6.68% (inactive)
21,CCCCCCn1c(CN2CCCCC2)nc2c1c(=O)n(C)c(=O)n2C,2.14% (inactive)
22,COc1ccc(-n2nnnc2SCC(=O)NCc2cccs2)cc1,7.65% (inactive)
23,COC(=O)C1NN=C(C(=O)c2ccc(Br)cc2)C1c1cccc(Br)c1 (stereo not given),5.65% (inactive)
24,C/C(CC(=O)NC(C)c1ccccc1)=N\NC(N)=S (stereo not given),-3.5% (inactive)

row,Structure (SMILES),inhibition
1,COc1ccc(Nc2cc(C)nc(-n3nc(C)cc3C)n2)cc1,78% (active)
2,Cc1cc(C)n(-c2nnc(C)n2NC(=O)c2cccc(Cl)c2)n1,-0.31% (inactive)
3,Cc1ccc(NC(=O)CN(C)CC(=O)Nc2cccc(F)c2)cc1[N+](=O)[O-],27.9% (active)
4,Cc1csc(CN(C)C(=O)CC2C(=O)NCCN2CC(C)(C)C)n1 (stereo not given),9.22% (inactive)
5,COc1ccc(-c2nn(C)c(=O)c3ccccc23)cc1NC(=O)COc1ccccc1,-0.19% (inactive)
6,Cc1cc(C)c(NC(=O)CN2CCOCCOCCOCCOCC2)c(C)c1,2.62% (inactive)
7,Cc1ccc(-c2nn(-c3cccc(F)c3)cc2CNCCc2ccncc2)o1,43% (active)
8,CCc1ccc(Oc2nc([N+](=O)[O-])nn2C)cc1,-0.05% (inactive)
9,CN(Cc1ccccc1)Cc1ccccc1F,10.4% (inactive)
10,Nc1nonc1-n1nnc(C(=O)N/N=C/c2cc(Br)ccc2O)c1CSC1=NCCS1,4.7% (inactive)
11,CC[n+]1c(C)n(-c2ccccc2)c2ccc(NC(C)=O)cc21,57.7% (active)
12,COc1ccc(C2C=C(c3ccc(Br)cc3)Nc3nc(NS(C)(=O)=O)nn32)cc1 (stereo not given),-0.92% (inactive)
13,CCOC(=O)N1CCN(C(=O)C2CCN(Cc3ccc(OC)cc3OC)CC2)CC1,3.57% (inactive)
14,Cc1cccc(NC(=O)COc2ccc(Br)cc2C)n1,6.66% (inactive)
15,Cc1ccc(S(=O)(=O)CC(=O)Nc2c(C)n(C)n(-c3ccccc3)c2=O)cc1,7.55% (inactive)
16,Cc1cc(N2CCN(Cc3ccc4c(c3)OCO4)CC2)n2ncnc2n1,8.83% (inactive)
17,CCOC(=O)c1cc(-c2ccc(F)cc2)n(CC(=O)NCc2ccccn2)c1C,5.17% (inactive)
18,COC(=O)c1cc(NC(=O)c2ccco2)ccc1N1CCOCC1,1.48% (inactive)
19,COC(=O)COc1cccc2c(=O)n(CC(=O)NCCc3ccc(OC)c(OC)c3)ccc12,-0.48% (inactive)
20,CCO/C=C1\C(=O)N(c2ccc(OCC)cc2)C(=O)c2ccccc21,0.91% (inactive)
21,Cc1ccc(/C=N/NC(=S)NC2CCCCC2)o1,-7.43% (inactive)
22,CCNC(=O)c1sccc1-n1cccc1,2.59% (inactive)
23,Cc1ccc(CNC(=O)C2CC(c3ccccc3[N+](=O)[O-])=NO2)o1 (stereo not given),0.33% (inactive)
24,COCCCNC(=O)/C=C/c1ccc(OCc2c(F)cccc2Cl)cc1,2.28% (inactive)

row,Structure (SMILES),inhibition
1,Cc1ccc2c(c1)C(O)(CC(=O)c1cccc(-n3cccc3)c1)C(=O)N2 (stereo not given),9.56% (inactive)
2,COC(=O)COc1cccc2c(=O)n(CC(=O)NCc3ccccc3)ccc12,44.3% (active)
3,Oc1ccc2ccccc2c1N=Nc1nccs1,101% (active)
4,c1ccc(-n2ncc3c2ncn2c(C4CCCCC4)nnc32)cc1,97.5% (active)
5,CC(C)(C)C(=O)OCc1nc(-c2ccc(O)c(O)c2)cs1,55.4% (active)
6,O=C(N/N=C/c1c[nH]c2ccccc12)c1cc2ccccc2o1,-2.26% (inactive)
7,Cc1ccc(F)cc1NC(=O)Cc1nn(C)c(=O)c2ccccc12,37.3% (active)
8,Cc1ccc(Oc2ccc(N)cc2)cc1,2.65% (inactive)
9,CCOc1ccccc1C(=O)NCc1ccco1,4.63% (inactive)
10,O=c1c2ccccc2nc2n1C(CSCc1cccc(C(F)(F)F)c1)CS2 (stereo not given),17.3% (inactive)
11,COc1ccc(-c2csc(Cc3nc(O)cs3)n2)cc1,2.47% (inactive)
12,Cc1ccc(OCC(=O)N/N=C/c2ccncc2)cc1,-0.78% (inactive)
13,O=C(COC(=O)CNC(=O)c1ccccc1F)NCC(F)(F)F,0.89% (inactive)
14,CCCC(=O)Nc1nc2ccc(NC(=O)c3cccnc3)cc2s1,6.39% (inactive)
15,Cc1ccc(CC(=O)Nc2cccc(C#N)c2)cc1,6.45% (inactive)
16,O=c1c2ccccc2nc2n1C(CSCc1ccccc1)CS2 (stereo not given),39.8% (active)
17,Cc1csc(NC(=O)c2ccc(-c3ccc(Cl)cc3Cl)o2)n1,5.38% (inactive)
18,Fc1ccc2[nH]c3c(N4CCSCC4)ncnc3c2c1,2.75% (inactive)
19,COc1ccc2nc(Nc3nc(-c4cc5ccccc5oc4=O)cs3)sc2c1,6.64% (inactive)
20,Cn1c(-c2ccccc2)c[n+]2c1CCCCC2,3.67% (inactive)
21,Cc1cc(NCc2cccnc2)no1,1.06% (inactive)
22,COc1cccc(C(O)Cc2nc3ccccc3n2C)c1OC (stereo not given),0.12% (inactive)
23,CS(=O)(=O)c1ccc2nnn(OCC(=O)Nc3cccc(C#N)c3)c2c1,-2.77% (inactive)
24,COc1ccc(Nc2oc(-c3ccccc3Cl)nc2C#N)cc1,29.4% (active)

row,Structure (SMILES),inhibition
1,COc1ccc(OC)c(Nc2nc(-c3ccc(O)c(O)c3)cs2)c1,7.93% (inactive)
2,COc1ccc(-c2cc(C(=O)NCc3ccco3)no2)cc1OC,4.7% (inactive)
3,CC1CCCCN1S(=O)(=O)c1ccc(S(=O)(=O)N(CC(=O)Nc2ccccc2)Cc2cccs2)cc1 (stereo not given),1.87% (inactive)
4,O=C(CSc1nnc(-c2c[nH]c3ccccc23)n1-c1ccc(F)cc1)NCc1ccco1,93.5% (active)
5,NS(=O)(=O)c1ccc(CNC(=O)c2cnccn2)cc1,-6.36% (inactive)
6,CCOc1cccc(-n2nnnc2-c2ccc(OC)cc2)c1,56.8% (active)
7,Cc1ccc(C2NC(C(=O)O)CS2)cc1 (stereo not given),4.83% (inactive)
8,Cc1cccc(NC(=S)N2CCCC(c3nc4ccccc4[nH]3)C2)c1 (stereo not given),5.36% (inactive)
9,O=S(=O)(c1ccc(-c2ccccc2)cc1)N1CCCC1,7.94% (inactive)
10,CNC(=O)COc1ccc(S(=O)(=O)Nc2ccccc2)cc1,0.46% (inactive)
11,CC(=O)Nc1ccc(Nc2c3ccccc3nc3ccccc23)cc1,97.3% (active)
12,COc1ccc(-n2nnnc2-c2nc3ccccc3s2)cc1,2.01% (inactive)
13,O=C(NCc1ccccc1Cl)C1CCCO1 (stereo not given),4.65% (inactive)
14,COc1cccc(Nc2nnc(SCC(=O)N3CC(=O)Nc4ccccc43)s2)c1,-3.89% (inactive)
15,Cc1ccccc1OCC(=O)Nc1nc(C)c(C(=O)N(C)C)s1,7.55% (inactive)
16,COC(=O)c1sccc1NC(=O)CC1C(=O)NCCN1C(=O)Nc1ccc(F)cc1F (stereo not given),-2.58% (inactive)
17,Cc1ccc(OC(=O)c2c(C)nn(-c3ccccc3)c2C)cc1,-2.11% (inactive)
18,COC(=O)c1noc(C)c1-c1ccnn1C(=O)c1ccc(Cl)cc1,-1.68% (inactive)
19,CCN(C(=O)COC(=O)c1c(NC(C)=O)sc(C)c1C)C1CCS(=O)(=O)C1 (stereo not given),8.25% (inactive)
20,O=S(=O)(NCc1ccco1)c1cnc(Cl)c(Cl)c1,-2.02% (inactive)
21,CC(=O)c1ccc(Oc2cc(C)nc(-n3nc(C)cc3C)n2)cc1,73.9% (active)
22,COc1ccc(C(=O)Nc2nc(-c3ccc(OC)cc3)c(-c3ccc([N+](=O)[O-])cc3)s2)cc1,61.3% (active)
23,O=C(C1CCCO1)N1CCN(C(=S)Nc2cccc(Cl)c2)CC1 (stereo not given),9.12% (inactive)
